# Source: PubChem BioAssay (NCI)
# The panel holds about 83,000 compounds, 20% with a hit somewhere; the sample as a whole holds those more often.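 48-hour exposure, single concentration, 96-well plates; percent growth endpoint where 0 means no net growth. Active: below 10.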 Unmarked numbers belong to inactive results. The source made the active and inactive calls.
# How the values were obtained:
# Test in all cases: NCI-60 one-dose screen, 48 h (100 = growth as untreated, 0 = no growth, -100 = all killed)
# Conditions in all cases: 10 µM unless noted
# SR leukemia = tested on: SR leukemia
# RPMI-8226 leukemia = tested on: RPMI-8226 leukemia
# OVCAR-8 ovarian = tested on: OVCAR-8 ovarian
# OVCAR-4 ovarian = tested on: OVCAR-4 ovarian
# IGROV1 ovarian = tested on: IGROV1 ovarian
# OVCAR-3 ovarian = tested on: OVCAR-3 ovarian
# HS 578T breast = tested on: HS 578T breast
# NCI/ADR-RES ovarian = tested on: NCI/ADR-RES ovarian
# OVCAR-5 ovarian = tested on: OVCAR-5 ovarian
# SK-OV-3 ovarian = tested on: SK-OV-3 ovarian
Structure (SMILES),growth (SR leukemia),growth (RPMI-8226 leukemia),growth (OVCAR-8 ovarian),growth (OVCAR-4 ovarian),growth (IGROV1 ovarian),growth (OVCAR-3 ovarian),growth (HS 578T breast),growth (NCI/ADR-RES ovarian),growth (OVCAR-5 ovarian),growth (SK-OV-3 ovarian)
CC(=O)N1CC(=O)NC1=S,91.8%,101%,103%,96.5%,105%,110%,102%,104%,,
O=C1C=CC(=O)N1c1cccc2c1CCCC2,87.6%,100%,,102%,97.5%,106%,114%,112%,103%,99.5%
COC1CC(C)C(OC)c2cc(O)cc(c2O)NC(=O)/C(C)=C/C=C\C(C)C(OC(N)=O)/C(C)=C\C(C)C1OC (configuration not stated),-5.85% (active),1.65% (active),,-39.9% (active),-0.486% (active),20.2%,,-67.2% (active),27.2%,16.1%
CCCCCCCCCCCCN1C(C)=CS/C1=C\C=C\c1scc(C)[n+]1CCCCCCCCCCCC,-4.71% (active),-11.3% (active),,34.2%,42.8%,31.9%,76.6%,68%,61%,50.3%
O=C(O)c1cc2c(s1)C(=O)c1sccc1C2=O,-12.3% (active),74.3%,,-6.65% (active),56.3%,-18.6% (active),-18.8% (active),15.1%,78.3%,115%
CN(C)c1ccc(/C=C/c2sc3ccc4ccccc4c3[n+]2C)cc1,-30.7% (active),-26.6% (active),-31.1% (active),-19.9% (active),-11.2% (active),-63% (active),-29.1% (active),34%,,-23.7% (active)
COC(=O)c1nc(=S)[nH]c(C(=O)OC)c1C(=O)c1ccc(Cl)c(Cl)c1,115%,105%,,104%,112%,122%,102%,110%,118%,107%
CCCCCCCCCCCCSC(=N)N,-32.1% (active),-42.2% (active),-60.6% (active),33.1%,-15.2% (active),14.4%,92.1%,35.6%,,79%
CN(C)CCN(C)CC(C)(C)C(=O)/C=C/c1ccc(Cl)c(Cl)c1,-25.9% [100 µM] (active),-30.6% [100 µM] (active),,-98.5% [100 µM] (active),-92.2% [100 µM] (active),-98.4% [100 µM] (active),-39.5% [100 µM] (active),-47.2% [100 µM] (active),-93.4% [100 µM] (active),-97.7% [100 µM] (active)
[Cl-].[Rh+3].c1ccc(-c2ccnc3c2ccc2c(-c4ccccc4)ccnc23)cc1.c1ccc(-c2ccnc3c2ccc2c(-c4ccccc4)ccnc23)cc1.c1ccc(-c2ccnc3c2ccc2c(-c4ccccc4)ccnc23)cc1,89.4%,91.1%,,84.8%,66.5%,69.8%,,95.7%,-2.79% (active),77.9%
NNc1cccc([N+](=O)[O-])c1,35%,90.9%,78%,,83%,100%,106%,76.3%,,
O=C(c1ccccc1)C(Br)C(Br)c1ccccc1 (configuration not stated),31.4%,-3.12% (active),,90.2%,-22.3% (active),-10.9% (active),104%,117%,104%,115%
COc1c(C)c2c(c(O)c1C/C=C(\C)CCC(=O)O)C(=O)OC2,14%,57.8%,11.9%,44.5%,12.9%,34.4%,72%,31.2%,,45.2%
COc1ccc2c(c1)c(CC(=O)O)c(C)n2C(=O)c1ccc(Cl)cc1,106%,83.8%,,102%,99%,125%,97.8%,98%,105%,119%
Cc1cc(=O)oc2cc(O)cc(O)c12,106%,111%,,104%,108%,99.2%,106%,108%,96.4%,104%
COc1ccc(C(OCC2OC(n3ccc(NC(=O)c4ccccc4)nc3=O)C(O)C2O)(c2ccccc2)c2ccccc2)cc1 (configuration not stated),12.4%,3.08% (active),29%,,33.7%,45.6%,61.7%,38.1%,,75.1%

Structure (SMILES),growth (SR leukemia),growth (RPMI-8226 leukemia),growth (OVCAR-8 ovarian),growth (OVCAR-4 ovarian),growth (IGROV1 ovarian),growth (OVCAR-3 ovarian),growth (HS 578T breast),growth (NCI/ADR-RES ovarian),growth (OVCAR-5 ovarian),growth (SK-OV-3 ovarian)
Oc1ccc(Nc2ccc3ccccc3c2)cc1,50.4%,58.6%,59.8%,60.2%,58.1%,69.8%,87.6%,41.8%,,89.3%
O=C1C(=O)c2cc([N+](=O)[O-])ccc2-c2ccccc21,-7.48% (active),-42.1% (active),-58.6% (active),-97.6% (active),-72.5% (active),-94% (active),,-74.2% (active),,55.7%
Oc1ccc(Br)cc1Sc1cc(Br)ccc1O,41.4%,4.14% (active),51.4%,37.3%,81.5%,28.9%,,31.4%,,98.3%
NC(=S)N/N=C/c1ncccc1O,12.1%,11.3%,,35.2%,-11.2% (active),27.7%,,-27.4% (active),-8.61% (active),47.3%
O=C1C=CC(=O)c2c(O)c(CO)c(CO)c(O)c21,83.3%,18.2%,,64.9%,52.7%,98.3%,113%,97.2%,84.8%,109%
CCCCCCCCCCCC[n+]1ccc(CCCCCCCCC)cc1,-32% (active),-54.6% (active),,-79.1% (active),-79.5% (active),-85.3% (active),-7.56% (active),35.8%,-16.8% (active),-18.9% (active)
COc1ccc(/C=C2/C(=O)ON=C2C)cc1,115%,99.1%,105%,115%,115%,111%,102%,115%,,100%
CCOC(=O)C1(C)CCCC1N (configuration not stated),90.1%,109%,,99.2%,104%,104%,98.5%,116%,106%,131%
CC1(C)OC2C(COC(c3ccccc3)(c3ccccc3)c3ccccc3)OC(c3c[nH]c4c(N)ncnc34)C2O1 (configuration not stated),28.3%,27.4%,,50.1%,75.5%,53.8%,77.5%,86.9%,82.9%,70%
CN(C)c1ccc(/C=C/c2cc[n+](C)c(/C=C/c3ccc(N(C)C)cc3)c2)cc1,-34.3% (active),-26.4% (active),5.17% (active),19.9%,11%,20.5%,32.9%,58.8%,,7.83% (active)
CCCCCCCCCCCC(=O)OC(C)C(=O)NCCCC (configuration not stated),85.7%,104%,100%,,107%,107%,101%,101%,,102%
O=C1C=Cc2ccccc2/C1=C/c1nc(-c2ccccc2)oc1O,91.1%,104%,,85.2%,71.8%,91.6%,102%,85.7%,97.2%,86.6%
O=C(O)c1ccc2c(c1)C(=O)c1ccccc1C2=O,86.4%,102%,98.9%,,116%,99.3%,95.6%,105%,,98.8%
O=C(/C=C/C(Cl)(Cl)Cl)Nc1ccc(Cl)cc1,40.1%,75.3%,,115%,-76.5% (active),119%,105%,95.5%,93.7%,110%
O=Nc1ccc2ccccc2c1O,60.1%,70%,,35.2%,53.2%,2.86% (active),51%,6.37% (active),81.8%,95%
Cc1cc(Br)c2nsnc2c1[N+](=O)[O-],19.2%,23.9%,,47.7%,27.4%,57%,47%,50.5%,72.8%,91.3%
